Measurements reported in PubChem BioAssay (NCATS).
Inconclusive results are not listed. The source made the active and inactive calls. Calls come from the whole dose curve; as a rule, active = well fitted curve in the direction sought with a large enough effect; inconclusive = small, poorly fitted or top-dose-only effect, or another doubt; inactive = no such curve, though single readings can be large; an effect the other way counts as inactive or inconclusive.

Assays:
[1] = Quantitative highthroughput screen to assess conditional lethalithy of NOMO1 cells grown in RPMI1640 with untreated serum (RPMI+s) (AID 1963876); note: nearly all actives have a fitted effect of over 35% in size;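 for viability: 100% = DMSO wells and 0% = empty wells without cells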
In short: (§1)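 Each medium arm—HPLM with 10% dialyzed FBS, or RPMI1640 with 5 mM glucose and 10% untreated or dialyzed FBS—was screened against an 11-point, 3-fold compound titration for 48 h at 37 °C, with CellTiter-Glo luminescence as endpoint.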

[2] = Quantitative highthroughput screen to assess conditional lethalithy of NOMO1 cells grown in RPMI1640 with dialyzed fetal bovine serum (RPMI+ds) (AID 1963877); note: nearly all actives have a fitted effect of over 30% in size;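 for viability: series mostly up to about 46 µM; 100% = DMSO control wells and 0% = empty wells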
In short: as §1

[3] = Quantitative highthroughput screen to assess conditional lethalithy of SEM cells grown in RPMI1640 with unreated serum (RPMI+s) (AID 1963883); note: nearly all actives have a fitted effect of over 35% in size;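 for viability: 100% = DMSO wells and 0% = empty wells without cells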
In short: as §1

[4] = Quantitative highthroughput screen to assess conditional lethalithy of SEM cells grown in RPMI1640 with dialyzed fetal bovine serum (RPMI+ds) (AID 1963884); note: nearly all actives have a fitted effect of over 35% in size;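 for viability: series mostly up to about 46 µM; 100% = DMSO control wells and 0% = empty wells without cells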
In short: as §1

[5] = Quantitative highthroughput screen to assess conditional lethalithy of NOMO1 cells grown in Human Plasma-Like Medium with dialyzed fetal bovine serum (HPLM+ds) (AID 1963878); note: nearly all actives have a fitted effect of over 35% in size;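 for viability: 100% = DMSO wells and 0% = empty wells on each plate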
In short: as §1

[6] = Quantitative highthroughput screen to assess conditional lethalithy of P12 Ichikawa cells grown in Human Plasma-Like Medium with dialyzed fetal bovine serum (HPLM+ds) (AID 1963879); conditions: Potency: viability; note: nearly all actives have a fitted effect of over 35% in size; for viability: series mostly up to about 46 µM
In short: as §1

[7] = Quantitative highthroughput screen to assess conditional lethalithy of P12 Ichikawa cells grown in RPMI1640 with dialyzed fetal bovine serum (RPMI+ds) (AID 1963880); conditions: Potency: P12-Ichikawa viability; note: nearly all actives have a fitted effect of over 35% in size;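 for viability: 100% = DMSO wells and 0% = empty wells on each plate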
In short: as §1

[8] = Quantitative highthroughput screen to assess conditional lethalithy of P12 Ichikawa cells grown in RPMI1640 with untreated serum (RPMI+s) (AID 1963881); conditions: Potency: viability; note: nearly all actives have a fitted effect of over 35% in size;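 for viability: series mostly up to about 46 µM; 100% = DMSO wells and 0% = empty wells without cells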
In short: as §1

[9] = Cellular viability qHTS for adrenocortical cancer (ACC) cell line SW-13 (AID 1963989); conditions: SW-13 ACC cells viability, CellTiter-Glo, 48 h; activity (max response): active compounds read low; note: nearly all actives have a fitted effect of over 65% in size;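 for activity (max response): cells grown in serum-free medium with ITS supplement; % is set by controls: 0 for no effect and ±100 for the full control effect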
In short: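 Compound titrations (up to 46 uM final, in DMSO) were applied to SW-13 cells for 48 h at 37C/5% CO2. Reading used CellTiter-Glo after 20 min at room temperature; fitted curves yielded IC50 and efficacy.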

[10] = Quantitative highthroughput screen to assess conditional lethalithy of SEM cells grown in Human Plasma-Like Medium with dialyzed fetal bovine serum (HPLM+ds) (AID 1963882); note: nearly all actives have a fitted effect of over 35% in size; for viability: series mostly up to about 46 µM
In short: as §1

[11] = Cellular viability qHTS for adrenocortical cancer (ACC) cell line NCI-H295R (AID 1963990); note: nearly all actives have a fitted effect of over 60% in size;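 for activity change, negative = viability loss: 0% = DMSO only wells and -100% = full killing with cytotoxic reference compound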
In short: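 Readout: CellTiter-Glo luminescence, 20 min RT. Exposure: 48 h, 37C/5% CO2. Cells: NCI-H295R, ITS-DMEM serum-free. Range: up to 46 uM. Analysis: 4PL fit, IC50 plus efficacy.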
Potency is the fitted concentration of half-maximal effect.

CC(=O)N1CCN(c2ccc(OCc3nn(C)c(C)c3-c3cccc4c(CCCOc5cc(C)c(Cl)c(C)c5)c(C(=O)O)n(Cc5cccnc5)c34)cc2)CC1
active: Potency [3] 18.7 µM | Potency [4] 20.9 µM
inactive: Potency [1] | Potency [2]

Cc1nn(C)c2c1C(c1ccc(C(F)(F)F)cc1)C(C#N)=C(N)O2 (stereo unspecified)
inactive: Potency [1] | Potency [5] | Potency [6] | Potency [7] | Potency [8] | activity (max response) [9] -18.7%

CCC(=O)O[C@]1(C(=O)CO)CC[C@H]2[C@@H]3CCC4=CC(=O)CC[C@]4(C)[C@@H]3CC[C@@]21C
inactive: Potency [1]
active: Potency [2] 10.5 µM | Potency [3] 0.743 µM | Potency [4] 1.18 µM

COc1ccc2c3n(c(=NC(=O)c4cccnc4)nc2c1OC)CCN3
active: Potency [5] 7.43 µM | Potency [10] 20.9 µM | Potency [4] 9.35 µM
inactive: Potency [1] | activity (max response) [9] 2.77% | activity change, negative = viability loss [11] -25.5% [at 3.81 µM]

C=CC(=O)Nc1cc(NC(=O)c2ccc(C)c(NC(=O)c3ccno3)c2)cc(C(F)(F)F)c1
inactive: Potency [1] | Potency [6] | Potency [8] | Potency [10] | Potency [3]

CC(N[C@H]1CCCC[C@H]1NC(=O)c1ccc(Cl)cc1)c1cccc2ccccc12 (stereo partly specified)
inactive: Potency [10] | Potency [3]
active: Potency [1] 8.33 µM | Potency [5] 5.26 µM | Potency [9] 25.1 µM

CC[C@]12C=CCN3CC[C@@]4(c5cc([C@@]6(C(=O)OC)C[C@H]7C[C@@H](C(C)(F)F)CN(Cc8c6[nH]c6ccccc86)C7)c(OC)cc5N(C)[C@H]4[C@@](O)(C(=O)OC)[C@H]1OC(C)=O)[C@@H]32
active: Potency [1] 0.0332 µM | Potency [6] 0.0372 µM | Potency [7] 0.0743 µM | Potency [8] 0.0264 µM | Potency [10] 0.0296 µM | Potency [3] 0.0187 µM | Potency [4] 0.0332 µM

CCOC(=O)[C@H]1O[C@H]1C(=O)N[C@@H](CC(C)C)C(=O)NCCC(C)C
active: Potency [1] 23.5 µM
inactive: Potency [6] | Potency [7] | Potency [8] | Potency [10] | Potency [3] | Potency [4]

Cc1ccc(O)c(C(CCN(C(C)C)C(C)C)c2ccccc2)c1 (stereo unspecified)
inactive: Potency [1] | Potency [6] | Potency [7] | Potency [8] | Potency [10] | Potency [3] | Potency [4] | activity (max response) [9] 1.99% | Potency [11]

O=C(O)c1c(Cl)c(Cl)c(Cl)c(Cl)c1-c1c2cc(I)c(=O)c(I)c-2oc2c(I)c(O)c(I)cc12
active: Potency [1] 16.6 µM | Potency [6] 8.33 µM | Potency [9] 12.6 µM | Potency [11] 14.1 µM
inactive: Potency [5]

CCc1cc(C(C)=NOCc2ccc(C3CCCCC3)c(C(F)(F)F)c2)ccc1CN1CC(C(=O)O)C1
active: Potency [1] 8.33 µM | Potency [6] 8.33 µM | Potency [7] 7.43 µM | Potency [8] 9.35 µM | Potency [10] 7.43 µM | Potency [3] 13.2 µM

c1ccc(-c2nn3c(c2-c2ccnc4cc(OCCN5CCOCC5)ccc24)CCC3)nc1
inactive: Potency [1] | Potency [6] | Potency [7] | Potency [3] | Potency [11]
active: Potency [5] 18.7 µM

NC1=N[C@@]2(c3cc(NC(=O)c4ccc(F)cn4)ccc3F)COC[C@@H]2CS1
inactive: Potency [4]
active: Potency [1] 0.372 µM | Potency [6] 1.87 µM | Potency [7] 3.32 µM | Potency [8] 1.66 µM | Potency [3] 11.8 µM

CC(=O)O[C@H]1C[C@@H]2CC[C@H]3[C@H]4C[C@H]([N+]5(C)CCCCC5)[C@@H](OC(C)=O)[C@@]4(C)CC[C@@H]3[C@@]2(C)C[C@H]1N1CCCCC1
inactive: Potency [1] | Potency [5] | Potency [6] | Potency [8] | Potency [10] | Potency [3] | Potency [4]

Cc1c(Cn2c(C)nc3c(C(=O)O)cc(N4CCOCC4)cc32)cccc1C(F)(F)F
inactive: Potency [1] | Potency [6] | Potency [7] | Potency [8] | Potency [10] | Potency [3] | Potency [4] | activity (max response) [9] 6.79% | Potency [11]

COc1cccc(-c2ccc(NC(=O)C3=C(C(=O)O)CCC3)c(F)c2)c1
inactive: Potency [1] | Potency [5] | Potency [10]
active: Potency [6] 16.6 µM

O=C1C(Cl)=C(NCCN2CCOCC2)C(=O)c2ncccc21
active: Potency [1] 10.5 µM | Potency [5] 14.8 µM | Potency [8] 23.5 µM | Potency [10] 10.5 µM | Potency [3] 4.69 µM | Potency [4] 7.43 µM | Potency [9] 3.55 µM | Potency [11] 3.98 µM

C=CCNc1c(O)cc2c(O)c1C[C@@H](C)C[C@H](OC)[C@@H](O)[C@@H](C)C=C(C)[C@H](OC(N)=O)[C@@H](OC)C=CC=C(C)C(=O)N2
active: Potency [1] 10.5 µM | Potency [5] 13.2 µM | Potency [10] 1.66 µM | Potency [3] 0.833 µM | Potency [4] 0.833 µM

CC(=O)C1=C(O)C=C2Oc3c(C(C)=O)c(O)c(C)c(O)c3C2(C)C1=O (stereo unspecified)
active: Potency [1] 0.296 µM | Potency [6] 1.48 µM | Potency [7] 2.96 µM | Potency [8] 1.32 µM
inactive: Potency [3]

C[C@@H]1CC=CC=CC=CC=C[C@@H](O[C@@H]2O[C@H](C)[C@@H](O)[C@H](N)[C@H]2O)C[C@@H]2O[C@](O)(C[C@@H](O)C[C@@H]3O[C@@H]3C=CC(=O)O1)C[C@H](O)[C@@H]2C(=O)O
inactive: Potency [1] | Potency [5] | Potency [7] | Potency [8] | Potency [10] | Potency [3] | Potency [4]

O=C(CCc1ccc(O)cc1)c1c(O)cc(O)cc1O[C@@H]1O[C@H](CO)[C@H](O)[C@H](O)[C@H]1O
inactive: Potency [1] | Potency [6] | Potency [8] | Potency [10] | Potency [3]
